Results filed as inconclusive are left out. Calls of active or inactive are those of the source. The call rests on the fitted dose curve; in most records, active means well fitted inhibition curve with a large enough effect; inconclusive means small, poorly fitted or top-dose-only effect; inactive means flat fitted curve, though single readings scatter.

The values below come from PubChem BioAssay (NCATS).

Assay in all cases: qHTS profiling for inhibitors of Plasmodium falciparum proliferation (AID 504749); further: nearly all actives have a fitted effect of over 60% in size
Conditions in all cases: P. falciparum in erythrocytes, SYBR Green DNA, 72 h; series mostly up to 28.7 µM
(In qHTS, concentration-response curves come from the screen itself.)

The test system of one test is 7G8. The essentials: (§1)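 Three-day growth assay of blood-stage parasites in erythrocytes (0.3% parasitemia, 2.5% hematocrit) at 37 C, 5% CO2, quantified by SYBR Green DNA staining after overnight detergent lysis.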
Another test has as its system ATS95. The essentials: as §1
For a further test, the system named is CP201. Put shortly: as §1
A further test deals with CP203. Put shortly: as §1
The next test deals with CP250. The essentials:
as §1

A further test deals with CP256. The essentials: as §1
The test system of another test is CP262. Put shortly:
as §1

The subject of another test is CP265. Put shortly: as §1
For another test, the system named is CP269. Put shortly:
as §1

In a further test the test system is CP315. The essentials:
as §1

The subject of the next test is CP325. Put shortly: as §1
The next test concerns CP329. Put shortly: as §1
The test system of the next test is DIV30. The essentials:
as §1

Another test deals with ECU. Put shortly:
as §1

For another test, the system named is N140. The essentials:
as §1

A further test deals with PAD. Put shortly: as §1
For another test, the system named is PC15. The essentials: as §1
The next test deals with SC27B. The essentials:
as §1

The next test relates to TAB113. The essentials: as §1
For the next test, the system named is TAB165. The essentials:
as §1
Potency means the concentration at half of the fitted maximal effect.

Consider `C[S+](C)CC[C@H](N)C(=O)O`, for which the Potency result in the test on 7G8, in the test with ATS95, in the test on CP201, in the test with CP203, in the test on CP250 and with CP256 was “inactive” in each case. Further, the Potency result in the test with CP262, in the test on CP265, in the test with CP269, in the test on CP315, in the test on CP325 and with CP329 was “inactive” in each case. The Potency entry in the test with DIV30, in the test on ECU, in the test with N140, in the test with PAD, in the test on PC15 and in the test on SC27B was “inactive” throughout. In addition, the Potency entry with TAB113 and with TAB165 was “inactive” each time.

For the compound `OCC1O[C@H](O[C@H]2C(O)C(O)C(O)O[C@@H]2CO)C(O)C(O)C1O` (stereo not given in full), the Potency result in the test on 7G8, in the test with ATS95, in the test with CP201, with CP203, with CP250 and in the test with CP256 was “inactive” in each case. The Potency entry in the test with CP262, in the test with CP265, in the test with CP269, in the test on CP315, in the test on CP325 and in the test on CP329 was “inactive” in each case. The Potency result in the test with DIV30, with ECU, with N140, with PAD, with PC15 and in the test on SC27B was “inactive” in each case. The Potency entry in the test with TAB113 and with TAB165 was “inactive” each time.

As to `C[C@H]1[C@@H](OC(=O)CCC(=O)O)OC2OC3(C)CC[C@H]4[C@H](C)CC[C@@H]1[C@@]24OO3` (stereo not given in full), the Potency was 1.4 nM (active) in the test with 7G8; 5 nM (active) in the test with ATS95; 12 nM (active) in the test with CP201; 5.4 nM (active) with CP203; 4.5 nM (active) in the test with CP250; 7.1 nM (active) in the test on CP256. For the same compound, the Potency with CP262 was 5.4 nM (active); in the test on CP265, 2.5 nM (active); with CP269, 4.8 nM (active); in the test on CP315, 12 nM (active); with CP325, 6 nM (active); in the test with CP329, 7.6 nM (active). Besides, the Potency was 4.3 nM (active) in the test with DIV30; 2.8 nM (active) in the test on ECU; 3.2 nM (active) in the test on N140; 5.6 nM (active) with PAD; 4.5 nM (active) with PC15; 5 nM (active) with SC27B. The Potency was 2 nM (active) in the test on TAB113 and 1.8 nM (active) in the test with TAB165.

For `CO/N=C(/C(=O)N[C@@H]1C(=O)N2C(C(=O)O)=C(CSc3nc(C)c(CC(=O)O)s3)CS[C@H]12)c1csc(N)n1`, the Potency result in the test with 7G8, with ATS95, with CP201, in the test with CP203, with CP250 and with CP256 was “inactive” in each case. The Potency entry in the test on CP262, in the test on CP265, in the test with CP269, in the test on CP315, in the test on CP325 and in the test on CP329 was “inactive” each time. In addition, the Potency result with DIV30, with ECU, in the test with N140, in the test on PAD, in the test on PC15 and in the test on SC27B was “inactive” in each case. In addition, the Potency entry in the test on TAB113 and with TAB165 was “inactive” throughout.

Regarding `CN1[C@@H]2CC[C@@H]1CC(OC(=O)[C@H](CO)c1ccccc1)C2` (stereo not given in full), the Potency entry in the test with 7G8, in the test on ATS95, with CP201, in the test on CP203, in the test with CP250 and with CP256 was “inactive” in each case. Also, the Potency result in the test with CP262, in the test on CP265, in the test with CP269, in the test with CP315, with CP325 and in the test with CP329 was “inactive” in each case. The Potency result with DIV30, in the test with ECU, in the test on N140, in the test with PAD, in the test on SC27B and with TAB165 was “inactive” throughout.

Turning to `O=C1[C@@H]2C[C@@H]3C[C@H]1C[C@@](O)(C3)C2`, the Potency entry with 7G8, in the test with ATS95, with CP201, in the test on CP203, with CP250 and in the test with CP256 was “inactive” throughout. Besides, the Potency entry with CP262, in the test on CP265, with CP269, with CP315, in the test with CP325 and with CP329 was “inactive” each time. Besides, the Potency entry in the test on DIV30, with ECU, in the test with N140, in the test on PAD, in the test with PC15 and in the test on SC27B was “inactive” throughout. In addition, the Potency result with TAB113 and in the test with TAB165 was “inactive” each time.

As for `CC[C@H](C)[C@H]1O[C@]2(CC[C@@H]1C)C[C@@H]1C[C@@H](C/C=C(\C)[C@H](O[C@@H]3C[C@H](OC)[C@H](O[C@@H]4C[C@H](OC)[C@@H](O)[C@H](C)O4)[C@H](C)O3)[C@@H](C)/C=C/C=C3\CO[C@@H]4[C@H](O)C(C)=C[C@@H](C(=O)O1)[C@]34O)O2`, the Potency was 2000 nM (active) with 7G8; 1120 nM (active) in the test on ATS95; 1510 nM (active) with CP201; 1510 nM (active) in the test with CP203; 891 nM (active) in the test with CP250; 708 nM (active) in the test on CP256. Moreover, the Potency was 1200 nM (active) in the test with CP262; 794 nM (active) in the test with CP265; 1350 nM (active) in the test with CP269; 1350 nM (active) in the test with CP325; 1350 nM (active) with CP329; 891 nM (active) with ECU. For the same compound, the Potency is 1000 nM (active) in the test on N140; 1410 nM (active) in the test with PAD; 2820 nM (active) in the test with PC15; 1000 nM (active) in the test on SC27B; 891 nM (active) in the test on TAB113; 794 nM (active) in the test on TAB165.

`CC1C(=O)C(=O)C=CN1C` (stereo not given): the Potency result with 7G8, in the test with ATS95, in the test with CP201, with CP203, in the test on CP250 and in the test on CP256 was “inactive” in each case. The Potency entry in the test with CP262, in the test with CP265, with CP269, with CP315, with CP325 and in the test with CP329 was “inactive” throughout. The Potency entry with DIV30, with ECU, with N140, in the test with PAD, with PC15 and with SC27B was “inactive” throughout. The Potency entry in the test with TAB113 and in the test with TAB165 was “inactive” in each case.

Regarding `Cc1ccc(Nc2ncccc2C(=O)O)cc1C`, the Potency result in the test with 7G8, with ATS95, with CP201, in the test with CP203, in the test with CP250 and in the test on CP256 was “inactive” each time. The Potency result in the test with CP262, in the test with CP265, in the test with CP269, in the test on CP315, in the test with CP325 and in the test on CP329 was “inactive” in each case. Moreover, the Potency entry with DIV30, with ECU, with N140, in the test with PAD, with PC15 and with SC27B was “inactive” each time. Besides, the Potency entry in the test on TAB113 and in the test with TAB165 was “inactive” each time.

On to `O=[N+]([O-])O[C@H]1CO[C@H]2[C@@H]1OC[C@H]2O`, for which the Potency result in the test on 7G8, in the test on ATS95, in the test on CP201, in the test with CP203, in the test with CP250 and with CP256 was “inactive” throughout. In addition, the Potency entry with CP262, in the test on CP265, with CP269, with CP315, in the test on CP325 and with CP329 was “inactive” in each case. For the same compound, the Potency entry with DIV30, in the test on ECU, with N140, in the test on PAD, in the test on PC15 and in the test with SC27B was “inactive” throughout. Further, the Potency result in the test on TAB113 and in the test on TAB165 was “inactive” in each case.

Consider `CN[C@H](C)CCC=C(C)C`, for which the Potency is 50.1 nM (active) in the test on 7G8; 355 nM (active) in the test with ATS95; 2130 nM (active) with CP201; 601 nM (active) in the test on CP203; 631 nM (active) with CP250; 631 nM (active) in the test on CP256. In addition, the Potency in the test with CP262 was 1070 nM (active); in the test on CP265, 398 nM (active); in the test with CP269 it was 478 nM (active); in the test on CP315, 849 nM (active); with CP325, 757 nM (active); with DIV30 it was 135 nM (active). In addition, the Potency in the test with ECU was 224 nM (active); in the test with N140 it was 112 nM (active); in the test with PAD, 178 nM (active); in the test on PC15 it was 355 nM (active); with SC27B, 355 nM (active); with TAB113 it was 178 nM (active). The Potency in the test with TAB165 was 251 nM (active).
